KCNQ2 pot: potentiators of rat KCNQ2 potassium channel; CHO-K1 KCNQ2, FluxOR thallium flux fluorescence; active compounds read high; B-score at 10 µM; 310,000 tested, 0.54% active;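 active = fluorescence ratio B-score at least 3 SD of library B-scores, with initial fluorescence B-score within 3 of them, cut at about 5.3 in these data; same plate scores as AID 2156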;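 note: B-score of peak minus minimum over baseline fluorescence ratio after K+ and Tl+ stimulus; positive B-score means potentiation of KCNQ2 with more thallium influx and brighter signal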
KCNQ2 block: rat KCNQ2 potassium channel inhibitors, primary screen, cell-based, CHO-K1, FluxOR thallium flux, B-score; 20 min; active compounds read low; B-score at 10 µM; 310,000 tested, 1.1% active;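 active = fluorescence ratio B-score at most minus 3 library SDs, with starting brightness B-score within 2 library SDs, cut at about -5.5 in these data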
Kir21 confirm: mouse Kir2.1 channel blockers, retest, confirmation, cell-based, FluxOR thallium flux, duplicate. shares compounds with KCNQ2 pot. Kir2.1-expressing cells, FluxOR thallium flux fluorescence; active compounds read low. Tl flux remaining, % of negative control (active compounds read low), % at 10 µM. 2,300 tested, 41% active. AID 2032, 2009;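 active = Primary-screen hit whose thallium flux fell at least 3 control SD below untreated wells in both duplicates, with normal baseline fluorescence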;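 note: 0% = blank wells without stimulus and 100% = stimulated no-compound controls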
HEK293 ctr: counter-screen for Kir2.1 inhibitors: effect in parental HEK293 cells; FluxOR signal as % of negative control (100 = no effect), % at 10 µM; 2,300 tested, 19% active; FluxOR thallium flux fluorescence; 0% = unstimulated blank wells; AID 2105; shares compounds with KCNQ2 pot;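 active = dye signal at least 3 control SD above or below untreated wells in both duplicates, raw fluorescence within 3, either direction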;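 note: percent is based on the flux ratio of peak minus minimum fluorescence over baseline F0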
CHO-K1 Tl ctr: nonspecific thallium flux increase in parental CHO-K1, confirmation, counter-screen for KCNQ2 potentiator project, cell-based, FluxOR thallium flux, duplicate; shares compounds with KCNQ2 pot; parental CHO-K1 cells, FluxOR thallium flux fluorescence; zero = vehicle mean+3SD, 100% = vehicle-minus-blank window; activity increase over 3SD of controls, % at 10 µM; 1,200 tested, 43% active; AID 2282, 2010;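 active = signal rise of at least 3 SD above the untreated control mean, in both duplicate wells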;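 note: counter screen of KCNQ2 potentiator hits so any rise reflects channel-independent effects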
KCNQ1 pot spec: human KCNQ1 channel potentiation off-target, confirmation, selectivity assay for KCNQ2 potentiator project, cell-based, CHO, FluxOR thallium flux | shares compounds with KCNQ2 pot | activation over 3SD threshold, % at 10 µM | CHO KCNQ1 stable, FluxOR thallium flux fluorescence; beyond 3SD, as % of vehicle-control signal | 1,200 tested, 28% active;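 active = fluorescence ratio rise of at least 3 SD of vehicle wells above their mean, in both replicate wells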;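 note: 0% = vehicle mean plus 3 SD and 100% = vehicle minus unstimulated blank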
Target sequence (P51787 whole entry, looked up): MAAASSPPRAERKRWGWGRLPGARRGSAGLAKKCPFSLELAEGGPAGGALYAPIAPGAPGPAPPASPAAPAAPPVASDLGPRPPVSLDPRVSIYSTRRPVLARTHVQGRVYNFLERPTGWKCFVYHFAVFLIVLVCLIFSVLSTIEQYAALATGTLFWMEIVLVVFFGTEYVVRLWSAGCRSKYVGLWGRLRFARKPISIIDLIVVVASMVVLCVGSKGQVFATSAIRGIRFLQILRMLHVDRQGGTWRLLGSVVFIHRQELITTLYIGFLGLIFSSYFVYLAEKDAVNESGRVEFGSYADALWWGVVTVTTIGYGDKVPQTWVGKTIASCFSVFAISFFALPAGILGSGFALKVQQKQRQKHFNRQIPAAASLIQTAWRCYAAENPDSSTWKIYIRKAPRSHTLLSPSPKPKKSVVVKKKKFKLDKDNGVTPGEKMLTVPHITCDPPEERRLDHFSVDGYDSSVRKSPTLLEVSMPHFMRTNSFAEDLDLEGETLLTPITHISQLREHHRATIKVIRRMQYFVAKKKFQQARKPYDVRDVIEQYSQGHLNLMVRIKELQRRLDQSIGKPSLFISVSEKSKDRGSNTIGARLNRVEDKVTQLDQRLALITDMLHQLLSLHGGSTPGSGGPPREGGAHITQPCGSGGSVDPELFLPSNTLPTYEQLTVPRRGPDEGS
KCNQ2 pot confirm: rat KCNQ2 channel potentiators, confirmation, cell-based, CHO, FluxOR thallium flux, duplicate; potentiation, less the hit threshold, % at 10 µM; AID 2287, 2010; shares compounds with KCNQ2 pot; CHO-KCNQ2 cells, FluxOR thallium flux fluorescence; 1,200 tested, 68% active;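 active = fluorescence ratio rising 3 SD or more over the vehicle control mean in both replicates, plus primary screen hit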;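 note: peak minus minimum thallium fluorescence divided by baseline after K/Tl stimulus; 0% = vehicle mean plus 3 SD and 100% = vehicle minus unstimulated blank difference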
Kir21 spec: mouse Kir2.1 channel activation off-target, confirmation, selectivity assay for KCNQ2 potentiator project, cell-based, HEK293, FluxOR thallium flux; shares compounds with KCNQ2 pot; HEK293 Kir2.1, FluxOR thallium flux fluorescence; activity over 3SD threshold, % at 10 µM; 1,200 tested, 2% active;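 active = fluorescence ratio rise of at least 3 SD above the vehicle-control mean, seen in both replicates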;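 note: 0% = vehicle mean plus 3 SD and 100% = vehicle minus no-stimulus blank window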
KCNQ2 W236L MoA: potentiators of retigabine-insensitive KCNQ2 W236L, mechanism study for KCNQ2 potentiator project, cell-based, rat KCNQ2 W236L, CHO, automated patch clamp | shares compounds with KCNQ2 pot | automated patch clamp current | current increase over 3SD of negative controls (%), active compounds read high, % at 25 µM | 940 tested, 10% active | AID 2558, 2010;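 active = current increase at least 3 SD of the untreated controls above them in both duplicate recordings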
Numbers without * were called inactive. This is a sample that favours compounds with a hit; in the whole collection about 1.6% have one here.

`COc1ccc(Br)cc1S(=O)(=O)N1CC(C)OC(C)C1` (centres undefined) gave KCNQ2 pot 2.9, KCNQ2 block inactive, Kir21 confirm 56%* and HEK293 ctr inactive.
Screening CCCCN(C(=O)CCNC(=O)NC12CC3CC(CC(C3)C1)C2)c1c(N)n(CCC)c(=O)[nH]c1=O returned KCNQ2 block inactive.
Screening CCOc1ccc(C2/C(=C(\O)c3ccc4c(c3)OCCO4)C(=O)C(=O)N2CCN2CCOCC2)cc1OC (centres undefined) returned KCNQ2 pot 0.46 and KCNQ2 block inactive.
`Cc1ccc(C(=O)CSc2nc(C(C)C)nc3ccccc23)cc1` gave KCNQ2 pot 3.9 and KCNQ2 block inactive.
Cc1ccsc1C(=O)N1CCCC(CO)(Cc2ccccc2)C1 (centres undefined) was read as KCNQ2 pot 0.01 and KCNQ2 block inactive.
`O=C(COC(=O)C1CC(=O)N(Cc2ccco2)C1)c1ccc(OC(=O)c2ccccc2)cc1` (centres undefined) gave KCNQ2 pot 0.01, KCNQ2 block inactive, Kir21 confirm inactive and HEK293 ctr inactive.
Screening CCn1cc(CN2CCCC(C(=O)Nc3ccc(-c4cscn4)cc3)C2)cn1 (centres undefined) returned KCNQ2 pot 2.3 and KCNQ2 block inactive.
Screening COc1ccc(C(C)NCCC(c2ccc(OC(C)C)cc2)c2ccccc2OC)cc1 (centres undefined) returned KCNQ2 pot -6.6, KCNQ2 block -6.6*, Kir21 confirm 56%* and HEK293 ctr inactive.
Cc1ccc(C(=O)CC(=O)c2cc(Cl)ccc2O)cc1 was read as KCNQ2 pot 6*, KCNQ2 block inactive, Kir21 confirm inactive, HEK293 ctr inactive, CHO-K1 Tl ctr -18, KCNQ1 pot spec -30, KCNQ2 pot confirm 27*, Kir21 spec -39 and KCNQ2 W236L MoA inactive.
`COc1cccc(CN(C)C(=O)CSCC(=O)Nc2cc(C)on2)c1OC` gave KCNQ2 block inactive.
For COC(=O)c1ccc(C)c(NC(=S)NCc2ccc(Cl)cc2)c1 the results were KCNQ2 pot 0.41 and KCNQ2 block inactive.
For Cn1cccc1/C=C1\Cc2ccccc2C1=O the results were KCNQ2 block inactive.
O=C(Nc1ccc(Cl)c(Cl)c1)Nc1ccc(Br)cc1F was read as KCNQ2 block inactive.
O=C1ON=C(c2ccccc2)/C1=C/c1ccc(O)c(O)c1 was read as KCNQ2 pot 6.8*, KCNQ2 block inactive, Kir21 confirm 70%*, HEK293 ctr inactive, CHO-K1 Tl ctr -4, KCNQ1 pot spec -6, KCNQ2 pot confirm -1, Kir21 spec -71 and KCNQ2 W236L MoA inactive.
Screening O=C(CCCc1cccs1)Nc1nccs1 returned KCNQ2 block inactive.
For COc1cc(OC)cc(C(=O)N(Cc2nc(-c3cccc(C)c3)no2)C(C)C)c1 the results were KCNQ2 block inactive.
`Cc1ccccc1C(=O)c1cccn1CC(=O)NCC(C)c1ccccc1` (centres undefined) gave KCNQ2 pot 0.69, KCNQ2 block inactive, Kir21 confirm 66%* and HEK293 ctr inactive.
COc1ccccc1CNC(=O)C(=O)NCC1OCCCN1S(=O)(=O)c1ccc(F)cc1C (centres undefined) was read as KCNQ2 block inactive.
O=[N+]([O-])c1cc(Cl)c(O)c2ncccc12 was read as KCNQ2 pot 5.7*, KCNQ2 block inactive, Kir21 confirm inactive, HEK293 ctr inactive, CHO-K1 Tl ctr -18, KCNQ1 pot spec 66*, KCNQ2 pot confirm -12, Kir21 spec -21 and KCNQ2 W236L MoA inactive.
Screening COc1ccc(C)cc1Nc1n[n+](-c2ccccc2)c(-c2cc(OC)c(OC)cc2Br)s1 returned KCNQ2 pot -6.4, KCNQ2 block -6.4*, Kir21 confirm 53%* and HEK293 ctr inactive.
Screening O=C(Nc1ccccc1)N(Cc1ccccc1)CC(O)C(F)(F)F (centres undefined) returned KCNQ2 block inactive.
Screening Cc1cc(C(=O)Nc2ccc3ccccc3c2)oc1C returned KCNQ2 block inactive.
`c1ccc2c(c1)nc(N1CCOCC1)c1nncn12` gave KCNQ2 block inactive.
For OCCCCNCc1ccc(OCc2ccc(Cl)cc2Cl)cc1 the results were KCNQ2 block inactive, Kir21 confirm 33%* and HEK293 ctr inactive.
Screening O=C(CSc1nc2nc(-c3cccs3)cc(C(F)(F)F)c2c(=O)[nH]1)Nc1ccc(F)c(F)c1 returned KCNQ2 pot 1.3 and KCNQ2 block inactive.
For OC(CNCCc1ccccc1)c1ccccc1 (centres undefined) the results were KCNQ2 pot 0.18, KCNQ2 block inactive, Kir21 confirm 44%* and HEK293 ctr inactive.
`COc1cccc(-c2cc(C(=O)NCc3ccco3)c3ccccc3n2)c1` gave KCNQ2 block inactive.
Screening COc1ccccc1CNC(=O)COc1ccccc1C returned KCNQ2 block inactive.
`Nn1c(SC/C=C/c2ccccc2)nnc1-c1ccco1` gave KCNQ2 pot 0.02 and KCNQ2 block inactive.

Compound activity as filed in PubChem.
